Compound activity (PubChem)
This is a sample that favours compounds with a hit; in the whole collection about 6.2% have one here.
S2 tox – Viability Counterscreen for Primary qHTS for Inhibitors of ATXN expression | S2 cells (HEK-293 line with an ATXN2-luciferase reporter) viability, CellTiter-Fluor protease fluorescence, 24 h | Potency, µM (series often up to 56.7 µM), hits mostly cytotoxic | 0.49% of 400,000 active | AID 651635, 2014; note: nearly all actives have a fitted effect of over 40% in size
ATXN2 expr inh – Primary qHTS for Inhibitors of ATXN expression. AID 1745845, 2022. HEK-293 ATXN2-luciferase reporter, luminescence, 24 h. Potency, µM (series often up to 57 µM), actives largely listed as inhibitors. 0.72% of 360,000 active; note: nearly all actives have a fitted effect of over 55% in size
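ATXN2-luciferase reporter cells (luciferase flanked by upstream and downstream ATXN2 gene portions) were treated 24 h at 37 °C with compounds at up to 57 uM. SteadyGlo luminescence gave expression; GF-AFC fluorescence gave viability.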
HT1080 IDH1KD tx – qHTS for induction of synthetic lethality in tumor cells producing 2HG: qHTS for the HT-1080-IDH1KD cell line | HT-1080 IDH1 knockdown viability, ATP luminescence, 48 h | Potency, µM (series often up to 46.1 µM), hits mostly cytotoxic | 2% of 360,000 active | AID 686971, 2013
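IDH1KD HT-1080 cells, 750/well, RPMI + 5% FBS; compound pinned after 2 h settling; 48 h, 37 °C; CellTiter-Glo luminescence; % activity normalised to DMSO and no-cell wells; curves fitted, classed by r2 and efficacy.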
KB-3-1 cytotox – qHTS assay for MDR1-selective chemotherapeutics: Primary screen using the parental adenocarcinoma cell KB-3-1. Potency, µM (titrated, usually from 46.1 µM), usual class: cytotoxic. 1.4% of 400,000 active. KB-3-1 viability, CellTiter-Glo ATP luminescence, 72 h. AID 1347075, 2019; note: nearly all actives have a fitted effect of over 60% in size
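Luminescent ATP read-out (CellTiter-Glo) measures survival of drug-naive KB-3-1 cells after 72 h compound exposure at 37 °C. Titration series was screened from lowest to highest concentration, with DMSO vehicle plates as background controls.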
HT1080NT lethal – qHTS for induction of synthetic lethality in tumor cells producing 2HG: qHTS for the HT-1080-NT fibrosarcoma cell line. AID 686970, 2013. HT-1080-NT fibrosarcoma viability, CellTiter-Glo ATP luminescence, 48 h. Potency, µM (titrated, usually from 46.1 µM), hits mostly cytotoxic. 1.6% of 360,000 active;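 note: NT is the 2HG producing partner of a matched IDH1 knockdown line; nearly all actives have a fitted effect of over 55% in size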
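HT-1080-NT; 750 cells/well; 5% FBS RPMI; 48 h compound, 37 degrees C; CellTiter-Glo luminescence; curve fitting and curve-class assignment.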
KB-V1 cytotox – qHTS assay for MDR1-selective chemotherapeutics: Primary screen using the drug-selected MDR subline cells KB-V1; AID 1347076, 2019; Potency, µM (titrated, usually from 46.1 µM), hits mostly cytotoxic; 3.4% of 400,000 active; KB-V1 MDR cells viability, CellTiter-Glo, 72 h; note: nearly all actives have a fitted effect of over 60% in size
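Cytotoxicity toward P-gp-expressing KB-V1 cells was determined as loss of CellTiter-Glo luminescence after 72 h at 37 degrees C. Compounds were tested in quantitative HTS format across a concentration range, with curves fitted to normalized data.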
Of the large screens only hits and unclear results are named; the others gave an inactive call. Calls come from the whole dose curve; as a rule, active = well fitted curve in the direction sought with a large enough effect; inconclusive = small, poorly fitted or top-dose-only effect, or another doubt; inactive = no such curve, though single readings can be large; an effect the other way counts as inactive or inconclusive.

O=[N+]([O-])c1cc(S(=O)(=O)N2CCCCCC2)ccc1Cl	HT1080 IDH1KD tx inconclusive, HT1080NT lethal 23µM (no result: S2 tox)
Cc1ccc(S(=O)(=O)Nc2ccc(C(=O)Nc3cc(C)on3)cc2)cc1	none
CCOC(=O)C(=Cc1ccc(Br)cc1)C(=O)OCC	S2 tox 8.91µM, ATXN2 expr inh inconclusive, HT1080 IDH1KD tx 6.51µM, KB-3-1 cytotox inconclusive, HT1080NT lethal 20.6µM, KB-V1 cytotox 16.4µM
Cc1cc(NS(=O)(=O)c2ccc(NC(=S)NC(=O)c3ccc(C(C)(C)C)cc3)cc2)no1	KB-V1 cytotox 23.1µM
CCCOc1ccc(C(=O)NCC(c2cccs2)N(C)C)cc1 (stereo not given)	none (no result: ATXN2 expr inh)
CCCc1nnc(NC(=O)c2nc(S(=O)(=O)Cc3ccc(C)cc3)ncc2Cl)s1	ATXN2 expr inh inconclusive, HT1080 IDH1KD tx inconclusive, KB-3-1 cytotox inconclusive (no result: S2 tox)
CCOC(=O)C1CCN(C(c2cc3ccc(C)c(C)c3[nH]c2=O)c2nnnn2C2CCCCC2)CC1 (stereo not given)	S2 tox inconclusive, HT1080 IDH1KD tx inconclusive, KB-V1 cytotox 16µM
CSc1nnc(NC(=O)c2nc(S(=O)(=O)Cc3ccccc3)ncc2Cl)s1	ATXN2 expr inh inconclusive, HT1080 IDH1KD tx 23.1µM, KB-3-1 cytotox 18.4µM, HT1080NT lethal 20.6µM, KB-V1 cytotox inconclusive (no result: S2 tox)
O=C1CCCC(O)=C1C=NCc1ccccc1	ATXN2 expr inh 4.7µM, KB-3-1 cytotox inconclusive
CCN(CCNC(=O)C1CCN(S(=O)(=O)c2c(C)noc2C)CC1)c1ccccc1	none
CCN(CC)CCOC(=O)C1(c2ccc(OC)c(OC)c2)CCCC1	KB-V1 cytotox 20.6µM
O=C(CCSCc1ccc(Cl)cc1)NCc1ccco1	none (no result: ATXN2 expr inh)
COc1ccc(Nc2nc3c(S(=O)(=O)c4ccc(Br)cc4)nnn3c3ccsc23)c(OC)c1	none (no result: S2 tox, ATXN2 expr inh, HT1080 IDH1KD tx, HT1080NT lethal)
CCN(CC)C(=S)SCC(=O)c1ccc(F)cc1	HT1080 IDH1KD tx inconclusive, KB-3-1 cytotox inconclusive, HT1080NT lethal inconclusive, KB-V1 cytotox 18µM
c1ccc(C2C3=C(Nc4ncnn42)c2ccccc2CCC3)cc1 (stereo not given)	KB-V1 cytotox 18µM
CS(=O)(=O)Nc1cccc(-c2cc(NC=O)c3ncc(-c4ccc(F)cc4)n3c2)c1	S2 tox inconclusive, ATXN2 expr inh inconclusive, HT1080 IDH1KD tx 8.2µM, HT1080NT lethal 11.6µM, KB-V1 cytotox inconclusive
COC(=O)CN1C(=O)S/C(=C/c2ccc(N3CCCCC3)o2)C1=O	S2 tox inconclusive
N#Cc1ccc(-c2csc(NNC(=O)c3ccc(Br)cc3)n2)cc1	S2 tox inconclusive, ATXN2 expr inh inconclusive, HT1080 IDH1KD tx 5.2µM, HT1080NT lethal 8.2µM
CC(C)Cn1c(N)c(C(=O)COC(=O)c2cc(C3CC3)nc3ccccc23)c(=O)n(C)c1=O	S2 tox inconclusive, ATXN2 expr inh inconclusive, HT1080 IDH1KD tx inconclusive, KB-3-1 cytotox inconclusive, HT1080NT lethal 20.6µM, KB-V1 cytotox inconclusive
CCOC(=O)c1c(Oc2ccc(OC)cc2)nnc(-c2ccccc2)c1-c1ccccc1	none (no result: HT1080 IDH1KD tx, HT1080NT lethal)
CCOC(=O)C(CC)(CC)C(=O)/C=C/c1ccc(Br)cc1	HT1080 IDH1KD tx inconclusive, KB-3-1 cytotox 20.6µM, HT1080NT lethal inconclusive, KB-V1 cytotox 18.4µM
Cc1ccc(CS/C(Nc2ccccc2C)=C(\C#N)C(=O)NCc2ccco2)c(C)c1	ATXN2 expr inh inconclusive, KB-3-1 cytotox inconclusive, KB-V1 cytotox 15µM
